In PubChem BioAssay (EPA / NIEHS):
Results filed as inconclusive are left out. Active and inactive are the calls of the source. How the source made its calls: active means hit-call score of the fitted dose curve at least 0.9, where 1 is the maximum; inconclusive means response in the unintended direction; inactive means score below 0.9.

target: Peroxisome proliferator-activated receptor gamma (Homo sapiens) (UniProt P37231); assay: OT_PPARg_PPARgSRC1_0480: Odyssey Thera (OT) 8-hour Protein-Complementation Assay for Peroxisome Proliferator-activated Receptor Gamma / SRC-1 Co-activator (AID 2283387);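 further: nuclear to cytoplasmic split Venus YFP fluorescence ratio reporting PPARg SRC-1 interaction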
Outline: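 Protein-fragment complementation in HEK293T: Venus YFP halves (residues 1-158, 159-239, mutated to IFP1/IFP2) fused to PPARg/SRC-1. 8 h exposure; N/C ratio at 488 nm; DMSO negative control.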

Sequence of Peroxisome proliferator-activated receptor gamma (Homo sapiens) (P37231 whole entry, looked up, the tested form may be a part): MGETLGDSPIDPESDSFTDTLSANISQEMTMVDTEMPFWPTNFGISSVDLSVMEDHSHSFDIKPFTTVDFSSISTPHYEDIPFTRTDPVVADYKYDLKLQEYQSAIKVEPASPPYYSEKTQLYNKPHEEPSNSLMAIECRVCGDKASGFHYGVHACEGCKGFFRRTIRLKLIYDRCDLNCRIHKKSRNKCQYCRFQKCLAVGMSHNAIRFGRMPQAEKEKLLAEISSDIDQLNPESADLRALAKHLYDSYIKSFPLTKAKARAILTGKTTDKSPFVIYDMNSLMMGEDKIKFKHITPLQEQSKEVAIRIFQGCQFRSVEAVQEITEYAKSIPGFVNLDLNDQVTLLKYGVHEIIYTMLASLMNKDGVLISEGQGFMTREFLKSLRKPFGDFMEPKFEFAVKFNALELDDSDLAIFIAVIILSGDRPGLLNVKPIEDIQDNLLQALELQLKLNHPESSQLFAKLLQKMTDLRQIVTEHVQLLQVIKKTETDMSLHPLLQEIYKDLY

SMILES	outcome	AC50
O=C(O)CCC(=O)O	inactive	–
O=S(=O)(O)c1ccc(N=Nc2c(O)ccc3ccccc23)cc1	inactive	–
CCCCCC(=O)OCC	inactive	–
C=C[Si](OCCOC)(OCCOC)OCCOC	inactive	–
O=C(Oc1ccccc1)c1ccccc1O	inactive	–
CN(C)c1ccc2nc3ccc(=[N+](C)C)cc-3sc2c1	–	31.1 µM (active)
O=C(OCc1ccccc1)c1ccc(O)cc1	inactive	–
CCCCCCCOC(=O)c1ccc(O)cc1	inactive	–
C[Si]1(C)O[Si](C)(C)O[Si](C)(C)O[Si](C)(C)O[Si](C)(C)O1	inactive	–
Fc1ccc(Br)cc1	inactive	–
CCCCCCCCCC(C)=O	inactive	–
O=C(O)c1ccc2c(c1)C(=O)OC2=O	inactive	–
CCC1COC(=O)O1 (stereo unspecified)	inactive	–
C=C[C@@]1(C)CC(=O)[C@]2(O)[C@@]3(C)[C@@H](O)CCC(C)(C)[C@@H]3[C@H](O)[C@H](OC(C)=O)[C@@]2(C)O1	inactive	–
CC(C)(C)NC(=O)[C@H]1CC[C@H]2[C@@H]3CC[C@H]4NC(=O)C=C[C@]4(C)[C@H]3CC[C@]12C	inactive	–
COc1ccc(-c2coc3cc(O)cc(O)c3c2=O)cc1	inactive	–
CC(C)(c1ccccc1)c1ccc(Nc2ccc(C(C)(C)c3ccccc3)cc2)cc1	inactive	–
CCCCCCC=O	inactive	–
CCCCNS(=O)(=O)c1ccccc1	inactive	–
Cc1ccc([N+](=O)[O-])cc1N	inactive	–
CCN1CN(CC)CN(CC)C1	inactive	–
CC(C)c1ccc(O)c(C(C)C)c1	inactive	–
COc1ccc(C(=O)c2ccccc2)c(O)c1	inactive	–
CCCCC(C=O)CC (stereo unspecified)	inactive	–
O=C(O)c1cc(O)c2ccccc2c1O	–	73.7 µM (active)
N#Cc1ccc(C(c2ccc(C#N)cc2)n2cncn2)cc1	inactive	–
